This is a sample that favours compounds with a hit; in the whole collection about 3% have one here.
BH1578 lux ind – inducers of Vibrio cholerae quorum light production without autoinducers, primary screen, BH1578 luxS cqsA deficient, single point; V. cholerae BH1578 lux reporter, luminescence, 6 h; activation, % at 18.7 µM; 350,000 compounds, 0.16% hits; in the data active = activation mostly above about 9.7%, no sharp cut-off
FBA Mtb inh – Mtb FBA enzyme inhibitors, primary screen, biochemical, fluorescence, strain H37Rv | AID 588726, 2011 | 360,000 compounds, 2.3% hits | inhibition, % at 1 µM | purified M. tuberculosis FBA, fluorescence read-out | Fructose-bisphosphate aldolase (Mycobacterium tuberculosis (strain ATCC 25618 / H37Rv)), …
Target sequence (P9WQA3 whole entry, looked up): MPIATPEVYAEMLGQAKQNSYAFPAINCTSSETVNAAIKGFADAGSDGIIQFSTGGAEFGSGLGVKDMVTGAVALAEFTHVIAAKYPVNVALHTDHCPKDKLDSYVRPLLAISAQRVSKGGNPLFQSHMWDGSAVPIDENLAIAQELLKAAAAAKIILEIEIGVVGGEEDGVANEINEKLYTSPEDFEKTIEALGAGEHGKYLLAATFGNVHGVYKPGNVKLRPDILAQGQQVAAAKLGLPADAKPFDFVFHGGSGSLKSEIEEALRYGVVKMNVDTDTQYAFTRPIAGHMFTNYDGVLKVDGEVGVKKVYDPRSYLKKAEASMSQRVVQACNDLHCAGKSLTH
GDH-TPI counter-1 – GDH-TPI coupling enzyme inhibitors, primary screen, artefact control for M. tuberculosis FBA inhibitor project, biochemical, absorbance, full deck | inhibition, % at 4.8 µM | GDH-TPI coupled enzyme counterscreen, NADH absorbance | 360,000 compounds, 1.2% hits | AID 588335, 2011; in the data active = inhibition above about 30%
Mtb BioA inh – M. tuberculosis BioA enzyme inhibitors, primary screen, biochemical, plate reader, single point, HTS; purified M. tuberculosis BioA enzyme; inhibition, % at 9.99 µM; 360,000 compounds, 0.096% hits; AID 602481, 2012; in the data active = inhibition above about 40%
Mtb FBA inh conf – M. tuberculosis aldolase blockers, biochemical, fluorescence, strain H37Rv, confirmation; purified M. tuberculosis FBA, fluorescence read-out; inhibition, % at 1 µM; AID 651616, 2012; shares compounds with FBA Mtb inh; 5,600 compounds, 78% hits
GDH-TPI counter-2 – GDH-TPI coupling enzyme inhibitors, artefact control for M. tuberculosis FBA inhibitor project, biochemical, fluorescence, high throughput | 5,600 compounds, 81% hits | GDH-TPI coupled enzyme counterscreen | shares compounds with FBA Mtb inh | AID 652141, 2013 | inhibition, % at 1 µM; in the data active = inhibition above about 10%
GDH-TPI DR – GDH-TPI coupling enzyme inhibitors, dose response, artefact control for M. tuberculosis FBA inhibitor project, biochemical, fluorescence, IC50 | IC50, µM | 170 compounds, 79% hits | shares compounds with FBA Mtb inh | AID 652145, 2013 | GDH-TPI coupled enzyme assay, artifact counterscreen; call rule not given here
Hits are given with their value; . = inactive; / = not tested or not shown; + = active, no number. Cut-off read from the data, not from the text of the source, unless noted: active = inhibition above about 27%; inactive = the rest.

SMILES | BH1578 lux ind | FBA Mtb inh | GDH-TPI counter-1 | Mtb BioA inh | Mtb FBA inh conf | GDH-TPI counter-2 | others
CCc1cc(=O)n2[nH]c(C)c(-c3ccc(OC)cc3)c2n1 | . | . | . | . | / | /
Nc1c(C(=O)NCc2ccco2)c2nc3ccccc3nc2n1CCc1ccccc1 | . | 72 | . | / | 87 | 72
CC(C)CC#Cc1cnc2c(c1)C(=O)N([C@@H](C)CO)C[C@@H](C)[C@@H](CN(C)S(=O)(=O)c1cn(C)cn1)O2 | / | / | / | . | / | /
O=C1C(=O)N(CCO)C(c2ccccc2)/C1=C(\O)c1ccccc1 (stereo unspecified) | . | . | . | . | / | /
C[C@H](NC(=O)c1cc2c([nH]c3ccccc32)c(-c2ccccc2)n1)C(=O)O | . | 36 | . | . | 141 | 108
C[C@@H]1CCCCO[C@H](CN(C)C(=O)CCC(F)(F)F)[C@H](C)CN([C@@H](C)CO)C(=O)c2cc(NS(=O)(=O)c3ccccc3)ccc2O1 | / | / | / | . | / | /
Cc1noc(C)c1NC(=O)N(C)C[C@H]1Oc2c(NC(=O)Nc3ccc4c(c3)OCO4)cccc2C(=O)N([C@H](C)CO)C[C@H]1C | / | / | / | . | / | /
N#CC1=C(N)Oc2c(ccc3cccnc23)C1c1cccnc1 (stereo unspecified) | . | 41 | . | . | . | .
O=C(CN1CCOCC1)NCC[C@@H]1CC[C@H](NC(=O)Nc2ccc(Cl)cc2)[C@H](CO)O1 | / | / | / | . | / | /
CCNC(=O)N1CCCC(C(=O)c2ccc3cc(OC)ccc3c2)C1 (stereo unspecified) | . | . | . | / | / | /
Cc1cc(C)c2c(N)c(C(=O)Nc3ccccc3Br)sc2n1 | . | 42 | . | . | 152 | 117
Cc1nc2ccccn2c1C(=O)N/N=C/c1ccc(F)cc1 | . | . | . | . | / | /
Cc1ccsc1C(=O)OCC(=O)Nc1c(Cl)cccc1C(F)(F)F | . | . | . | . | / | /
C[C@@H]1CCCCO[C@H](CN(C)C(=O)NC2CCCCC2)[C@@H](C)CN([C@H](C)CO)C(=O)c2cc(NC(=O)NC3CCCCC3)ccc2O1 | / | / | / | . | / | /
CCNC(=O)C[C@@H]1CC[C@H]2[C@@H](COc3ccc(NC(=O)c4ccc5c(c4)OCO5)cc3C(=O)N2C)O1 | / | / | / | . | / | /
CCC1(C)Cc2[nH]c(=O)c(C#N)cc2CO1 (stereo unspecified) | . | 69 | . | . | . | .
COc1cc(-c2c(NC(=O)c3ccco3)oc3c(C)cccc3c2=O)cc(OC)c1OC | . | . | . | / | / | /
COCCn1c(SCC(=O)N2CCCCC2)nc2c(c1=O)SCC2 | . | 41 | . | . | . | . | GDH-TPI DR=.
CCC(C)(C)n1nnnc1CN(Cc1ccc(Cl)cc1)Cc1ccco1 | . | . | . | . | / | /
c1ccc2c(c1)Oc1cccc3cccc-2c13 | . | 28 | . | . | 86 | 81
O=C(NCC1CCCO1)c1cc2c(=O)[nH]c3ccccc3c2s1 (stereo unspecified) | . | 35 | . | / | 53 | 55
COCCCn1c2nc3ccccc3nc2c2c(=O)n(CC3CCCO3)cnc21 (stereo unspecified) | . | 79 | . | . | . | .
CCOC(=O)C1CCCN(C(=O)c2cc3c(=O)n4ccccc4nc3s2)C1 (stereo unspecified) | . | 63 | . | . | . | .
Cc1ccc(OCC(=O)N2CCC3(CC2)CC(=O)c2ccccc2O3)cc1 | . | . | . | . | / | /
CC(C)(C)c1csc(NC(=O)c2ccccc2O)n1 | . | 37 | . | . | 43 | 36
SMILES | BH1578 lux ind | FBA Mtb inh | GDH-TPI counter-1 | Mtb BioA inh | Mtb FBA inh conf | GDH-TPI counter-2 | others
COc1ccc(CCNc2oc(COc3ccccc3F)nc2C#N)cc1 | . | . | . | . | / | /
C[C@@H]1CN([C@@H](C)CO)C(=O)Cc2cc(NC(=O)Cc3ccccc3)ccc2O[C@H]1CN(C)S(=O)(=O)c1ccc(Cl)cc1 | / | / | / | . | / | /
O=C(O)CN1C(=O)/C(=C/c2ccccc2Br)Oc2ccccc21 | . | 83 | . | . | . | .
CC1CCCCN1Cc1c(O)ccc2c(=O)c(-c3ccccc3)coc12 (stereo unspecified) | . | 65.8 | . | . | 77.0 | 56.9
CCCCN(C)C(=O)Cn1nc(-c2ccc(Cl)cc2)ccc1=O | . | 77 | . | . | 46 | 41
CC(=O)Oc1cc(OC(C)=O)c2c(=O)c(-c3ccc4c(c3)OCCCO4)c(C)oc2c1 | . | . | . | / | / | /
COC(=O)c1ccc2ccn(CC(=O)NC3CCCCC3)c2c1 | . | 71 | . | . | . | .
C(=N\n1cnnc1)/c1nc2ccccc2[nH]1 | . | 74.1 | . | . | 60.2 | 49.2
O=C(NCc1cccnc1)c1ccc2c(c1)N(Cc1ccccc1)CCS2 | . | 75.5 | . | . | 162.9 | 124.5
CC(Nc1oc(-c2ccco2)nc1C#N)c1ccccc1 (stereo unspecified) | . | 49 | . | . | . | .
COc1ccc(CCNc2oc(-c3ccc(C)cc3)nc2C#N)cc1OC | . | 51 | . | . | 70 | 62
CCN(Cc1ccccc1)S(=O)(=O)c1cc2[nH]c(=O)c(=O)[nH]c2cc1C | . | 28 | . | . | 155 | 111
COc1ccc(S(=O)(=O)N2CCN(C(=O)c3cccs3)CC2)cc1 | . | 79 | . | . | + | 172
C[C@@H]1CN([C@H](C)CO)C(=O)c2c(c3ccccc3n2C)-c2ccccc2CO[C@@H]1CN(C)C(=O)Nc1ccc(F)cc1 | / | / | / | . | / | /
Cc1c(N2C(=O)c3ccc(F)cc3C2=O)c(=O)n(-c2ccccc2)n1C | . | . | . | . | / | /
CCOC(=O)N1CCN(C(=O)Nc2ccc3nccnc3c2)CC1 | . | . | . | . | / | /
CCC(=O)N1C[C@H](O)COC[C@H]2O[C@H](CC(=O)NCc3ccccc3Cl)CC[C@@H]21 | / | / | / | . | / | /
COc1cc2c(cc1NC(=S)Nc1cccc3ccccc13)oc1ccccc12 | . | 105 | . | . | + | 187
Nc1ccc2nn(-c3ccc(F)cc3)nc2c1 | . | 37 | . | . | 62 | 52
C[C@@H]1CN([C@@H](C)CO)C(=O)c2cc(NC(=O)c3ccccc3)ccc2O[C@@H](C)CCCCO[C@@H]1CN(C)C(=O)CCC(F)(F)F | / | / | / | . | / | /
CC(C)NC(=O)N(C)C[C@@H]1Oc2c(NC(=O)c3ccncc3)cccc2C(=O)N([C@@H](C)CO)C[C@@H]1C | / | / | / | . | / | /
O=C(NCCO)c1cc2c([nH]c3ccccc32)c(-c2ccccc2)n1 | . | . | . | . | / | /
Cc1cc(N2CCOCC2)nc2ccc(NC(=S)NCc3ccc4c(c3)OCO4)cc12 | . | . | . | / | / | /
Nc1c(C(=O)N/N=C/c2ccc(Cl)cc2)cnn1-c1ccccc1 | . | . | . | . | / | /
COc1ccc2oc(C(=O)OCC(=O)N(C)C3CCCCC3)c(C)c2c1 | . | 38.5 | . | . | . | .
COc1ccc2c(c1OC)C(=O)OC2Nc1nc(-c2ccc(-c3ccccc3)cc2)cs1 (stereo unspecified) | . | 33.9 | . | . | . | . | GDH-TPI DR=9.52
COc1cccc(/C=N/NC(=O)c2c(C)nc3ccc(Br)cn23)c1O | . | . | . | . | / | /
CC1(C)CCC[C@]2(C)[C@H]3CC(=O)O[C@]3(C)CC[C@@H]12 | . | 91 | . | . | 197 | 147
CCCCN(CC)CCNC(=O)c1cc2c(=O)[nH]c3ccccc3c2s1 | . | 39 | . | . | + | +
CN(CCO)C(=O)C1CCN(c2ncc(C(F)(F)F)cc2Cl)CC1 | . | 41 | . | / | 79 | 63

Screens: PubChem BioAssay, several laboratories
